# Experimental data: PubChem BioAssay (NCI)
# About 79,000 compounds went through this panel and 15% of them were active in at least one assay; those are over-represented in the sample as a whole. A number with no mark means an inactive call. The source made the active and inactive calls. No stated cut-off is given here; in the data, active means growth inhibition above about 70%; inactive means the rest.
# Experiment: NCI Yeast Anticancer Drug Screen. Data for the cln2 rad14 strain (AID 165);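 further: 0% = growth equal to vehicle treated cultures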
# Details: S. cerevisiae cln2 rad14 strain, at 50.0 µM (retest, dose inferred, filed as 5.0), stronger effect = higher value
# Summary of the method: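 Growth of compound-exposed yeast (cln2 rad14 genotype) measured and expressed as inhibition relative to vehicle.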
row,SMILES,growth inhibition
1,CN(C)C[C@H]1CC[C@@H](CN(C)C)C1=O,14%
2,CC1=C(SCCO)C(=O)c2ccccc2C1=O,27%
3,COC(=O)CCNc1c2ccccc2nc2cccc([N+](=O)[O-])c12,99% (active)
4,COC(=O)C1=C(C)NC(C)=C(C(=O)OCCCN2CCC(c3ccccc3)(c3ccccc3)CC2)C1c1cccc([N+](=O)[O-])c1 (centres undefined),98% (active)
5,CCOC(=O)c1cnc2c(C(F)(F)F)cccc2c1N=[N+]=[N-],24%
6,O=[N+]([O-])c1cc2no[n+]([O-])c2cc1N1CCCCC1,-46%
7,COC(=O)c1ccc(NCC2=CC(=O)C=CC2=O)cc1O,93% (active)
8,CCCCCCCCNC(=O)C1=C(C)NC(C)=C(C(=O)NCCCCCCCC)C1,2%
9,S=C(Nc1ccc(Cl)c(Cl)c1)SCc1ccc2c(c1)OCO2,97% (active)
10,O=S(=O)(CCCl)c1ccccc1Cl,25%
11,Nc1ccccc1CC(O)C(=O)O (centres undefined),14%
12,CC(C)C1=CCC2C(=C1)CCC1C(C)(C(=O)O)CCCC21C (centres undefined) (tested in a mixture with another compound),98% (active)
13,CSC(=S)Nc1cc(C)ccn1,86% (active)
14,CC(C)c1cc(C(C)C)c(O)c(C([O-])[O-])c1.CC(C)c1cc(C(C)C)c(O)c(C([O-])[O-])c1.CC(C)c1cc(C(C)C)c(O)c(C([OH2+])[OH2+])c1.CC(C)c1cc(C(C)C)c(O)c(C([OH2+])[OH2+])c1.[Cu+2].[Cu+2].[OH3+].[OH3+],12%
15,Cc1cc(I)ccc1N,93% (active)
16,CC(Br)C(=O)c1ccc2cc(Br)c3ccccc3c2c1 (centres undefined),-32%
17,O=C(Nc1ccccc1)OCCc1ccc(Cl)c(Cl)c1,85% (active)

row,SMILES,growth inhibition
1,O=Cc1cccc2ccc3ccccc3c12,2%
2,O=[N+]([O-])CC(SCc1ccccc1)c1ccc2c(c1)OCO2 (centres undefined),97% (active)
3,CC1(Cl)CC(O)C2(CC1Br)C1(C)OC1C1OC1(Br)C2(C)C (centres undefined),58%
4,Cc1cc(O)cc(O)c1N=Nc1ccc([N+](=O)[O-])cc1,72% (active)
5,CCCCCCCCCCCCCC[N+](C)(CC(=O)[O-])Cc1ccccc1 (centres undefined),99% (active)
6,CC(=O)OCc1ccc(O)c(C=O)c1,30%
7,Cc1ccc2ccc3cccc4ccc1c2c34,6%
8,Cc1nc(-[n+]2nc(-c3ccncc3)nn2-c2ccccc2)sc1C,11%
9,CCCCCCCCCCC(=O)Cl,58%
10,COC1C=COC2(C)Oc3c(C)c(O)c4c(c3C2=O)/C(=N/C2CCC(O)OC2C)C=C(NC(=O)/C(C)=C\C(=O)C2CC2C(O)C(C)C(O)C(C)C(OC(C)=O)C1C)C4=O (centres undefined),57%
11,S=c1[nH]nc(Nc2ccc(Cl)cc2)s1,83% (active)
12,O=C1CSC(/C=C/c2ccccc2)N1c1ccc(-c2ccc(-n3c(-c4ccccc4)nc4ccccc4c3=O)cc2)cc1 (centres undefined),42%
13,O=C1C=CC(=O)N1c1ccc2c(c1)Cc1cc(NC(=O)C(F)(F)F)ccc1-2,51%
14,Brc1ccc(-c2cc3c(cc2C2SCCS2)OCO3)cc1,32%
15,Oc1ccc2ccccc2c1C(c1ccc(Cl)cc1)c1c(O)ccc2ccccc12,95% (active)
16,C[CH2][Sn]([CH2]C)([O]C(=O)C(OC(C)=O)c1ccccc1)[O]C(=O)C(OC(C)=O)c1ccccc1 (centres undefined),44%
17,Cc1ccc2ccc(O)cc2c1,53%
